# The panel holds about 83,000 compounds, 20% with a hit somewhere; the sample as a whole holds those more often.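 Cells were grown in 96-well plates and exposed to the test compound at a single concentration for 48 hours; results are reported as percent growth, with values below 10 considered active.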 Activity calls are given as the source filed them.
# System: NCI-H23 lung
# Assay: NCI-60 one-dose screen, 48 h (100 = growth as untreated, 0 = no growth, -100 = all killed)
# Details: 10 µM unless noted
row,Structure (SMILES),growth
1,COC(=O)[C@@H](Cc1c[nH]c2ccccc12)NC(=O)/C=C/c1ccccc1,39.4% (inactive)
2,NNc1ccc(S(N)(=O)=O)cc1,90.7% (inactive)
3,COc1ccc(-c2ccc(-c3ccc(C(=N)N)s3)s2)cc1,-70.3% (active)
4,O=P(O)(O)C(O)(Cc1cccnc1)P(=O)(O)O,93.1% (inactive)
5,O=C1OC(/C=C/c2ccccc2)=NC/1=C/c1ccccc1[N+](=O)[O-],106% (inactive)
6,N/C(=N\O)c1ncc(-c2ccc(C(F)(F)F)cc2)c(NC2CCCCCC2)n1,-78.9% [100 µM] (active)
7,Cc1cc(Nc2c3ccccc3nc3ccccc23)ccc1NS(C)(=O)=O,47% (inactive)
8,COC(=O)[C@H](Cc1cn(C)cn1)NC(=O)[C@H](CC(C)C)NC(=O)Nc1cc(C(F)(F)F)cc(C(F)(F)F)c1,-84.5% [100 µM] (active)
9,N=C(N)c1ccc(-c2ccc(-c3cccs3)s2)cc1F,-62.8% (active)
10,O=C(Nc1cccc(Cl)c1)Nc1ccccc1Cl,73.1% (inactive)
11,CCCCCCCCCCCCCC,92.5% (inactive)
12,Cc1nn(-c2ccccc2)c2nc3c(nc12)C1=NCCN1C(c1ccc(Cl)cc1)N3 (stereo unspecified),92.8% (inactive)
13,COc1cc(OC)c(C(=O)/C=C/c2cccc(OC(C)=O)c2)cc1CC=C(C)C,72.2% (inactive)
14,C[N+](C)(C)CCCCCCCCCC[N+](C)(C)C,88.7% (inactive)
15,Cc1cc2nc(CN)[nH]c2cc1C,103% (inactive)
16,CC(=O)C1CCC2C3CC(C)=C4CC(O)CCC4(C)C3CCC12C (stereo unspecified),99.5% (inactive)
17,N=C(N)c1ccc(-c2ccc(-c3ccco3)o2)cc1F,56.2% (inactive)
18,N#Cc1ccc(-c2ccc(-c3cccs3)o2)cc1F,76.9% (inactive)
19,O=C(Nc1cccc(-n2ccc3c(NC(=O)c4ccccc4)nccc32)c1)c1ccc(Cl)c(Cl)c1,-31.3% (active)

row,Structure (SMILES),growth
1,COc1ccc2nc3ccccc3c(NCc3ccc(C)cc3)c2c1,28.3% (inactive)
2,COc1cc(OC)cc(-c2ccc(-c3ccc(C(=N)N)s3)s2)c1,-75.7% (active)
3,COc1ccc(-c2cc(-c3cc4ccccc4oc3=O)n(-c3ccccc3)n2)cc1,79.3% (inactive)
4,O=C1c2cccc3cccc(c23)C(=O)N1CCCCCCCCCCN1C(=O)c2cccc3cccc(c23)C1=O,112% (inactive)
5,O=C(CCCN1CCC(O)(c2ccc(Br)cc2)CC1)c1ccc(F)cc1,68.3% (inactive)
6,O=C(c1ccc(OCCN2CCCCC2)cc1)c1c(-c2ccc(O)cc2)sc2cc(O)ccc12,82.5% (inactive)
7,CCCCCc1c(C)[nH]c(/C=C2\N=C(c3ccc[nH]3)C=C2Oc2ccc(OC)cc2)c1C,-67.1% [100 µM] (active)
8,ClCCn1cnc2c(SCc3ccccc3Cl)ncnc21,53.1% (inactive)
9,O=C(N/N=C/c1ccc([N+](=O)[O-])o1)c1ccc(O)cc1,41.5% (inactive)
10,CCS(=O)(=O)Nc1cccc(Nc2c3cccc(C)c3nc3c(C)cccc23)c1OC,11.1% (inactive)
11,CCN(C(=O)CCl)C(C)(C)C(SSSC(c1ccc(Cl)cc1)C(C)(C)N(CC)C(=O)CCl)c1ccc(Cl)cc1 (stereo unspecified),93.6% (inactive)
12,CCOC(=O)C(CCCCC(NC(C)=O)(C(=O)OCC)C(=O)OCC)(NC(C)=O)C(=O)OCC,103% (inactive)
13,COc1ccc(-n2nc(C(=O)Nc3ccc(F)cc3)nc2-c2cc(OC)c(OC)c(OC)c2)cc1,92.7% (inactive)
14,ClC1=NC(Cl)C(Cl)=N/C1=N\c1ncn[nH]1 (stereo unspecified),62.8% (inactive)
15,COc1cc2c(cc1OC)-c1cc(OC)c(OC)cc1C(CN(C)C)C2 (stereo unspecified),51.8% [100 µM] (inactive)
16,Oc1ccc(-c2nnc3c4[nH]ccc4ncn23)cc1,91.5% (inactive)
17,COc1ccc(/C=N/NC(N)=S)c(OC)n1,108% (inactive)
18,CC(C)(C)c1cc(C[P+](c2ccccc2)(c2ccccc2)c2ccccc2)cc(C(C)(C)C)c1O,-6.21% (active)
19,FC(F)(F)c1cc(-c2nnc3n2N=C(Cl)CS3)cc(C(F)(F)F)c1,93% (inactive)

# System: NCI-H226 lung
# Assay: as above
# Details: 10 µM unless noted
row,Structure (SMILES),growth
1,COC(=O)[C@@H](Cc1c[nH]c2ccccc12)NC(=O)/C=C/c1ccccc1,60.2% (inactive)
2,NNc1ccc(S(N)(=O)=O)cc1,93.7% (inactive)
3,COc1ccc(-c2ccc(-c3ccc(C(=N)N)s3)s2)cc1,-50.9% (active)
4,O=P(O)(O)C(O)(Cc1cccnc1)P(=O)(O)O,111% (inactive)
5,O=C1OC(/C=C/c2ccccc2)=NC/1=C/c1ccccc1[N+](=O)[O-],93.3% (inactive)
6,N/C(=N\O)c1ncc(-c2ccc(C(F)(F)F)cc2)c(NC2CCCCCC2)n1,-42.4% [100 µM] (active)
7,Cc1cc(Nc2c3ccccc3nc3ccccc23)ccc1NS(C)(=O)=O,41.8% (inactive)
8,COC(=O)[C@H](Cc1cn(C)cn1)NC(=O)[C@H](CC(C)C)NC(=O)Nc1cc(C(F)(F)F)cc(C(F)(F)F)c1,-54.7% [100 µM] (active)
9,N=C(N)c1ccc(-c2ccc(-c3cccs3)s2)cc1F,-65.6% (active)
10,O=C(Nc1cccc(Cl)c1)Nc1ccccc1Cl,108% (inactive)
11,CCCCCCCCCCCCCC,106% (inactive)
12,Cc1nn(-c2ccccc2)c2nc3c(nc12)C1=NCCN1C(c1ccc(Cl)cc1)N3 (stereo unspecified),86.2% (inactive)
13,COc1cc(OC)c(C(=O)/C=C/c2cccc(OC(C)=O)c2)cc1CC=C(C)C,69.6% (inactive)
14,C[N+](C)(C)CCCCCCCCCC[N+](C)(C)C,95.6% (inactive)
15,Cc1cc2nc(CN)[nH]c2cc1C,105% (inactive)
16,CC(=O)C1CCC2C3CC(C)=C4CC(O)CCC4(C)C3CCC12C (stereo unspecified),93.4% (inactive)
17,N=C(N)c1ccc(-c2ccc(-c3ccco3)o2)cc1F,67.4% (inactive)
18,N#Cc1ccc(-c2ccc(-c3cccs3)o2)cc1F,81.8% (inactive)
19,O=C(Nc1cccc(-n2ccc3c(NC(=O)c4ccccc4)nccc32)c1)c1ccc(Cl)c(Cl)c1,31.1% (inactive)

row,Structure (SMILES),growth
1,COc1ccc2nc3ccccc3c(NCc3ccc(C)cc3)c2c1,42.1% (inactive)
2,COc1cc(OC)cc(-c2ccc(-c3ccc(C(=N)N)s3)s2)c1,-65.3% (active)
3,COc1ccc(-c2cc(-c3cc4ccccc4oc3=O)n(-c3ccccc3)n2)cc1,75.7% (inactive)
4,O=C1c2cccc3cccc(c23)C(=O)N1CCCCCCCCCCN1C(=O)c2cccc3cccc(c23)C1=O,96.4% (inactive)
5,O=C(CCCN1CCC(O)(c2ccc(Br)cc2)CC1)c1ccc(F)cc1,99.5% (inactive)
6,O=C(c1ccc(OCCN2CCCCC2)cc1)c1c(-c2ccc(O)cc2)sc2cc(O)ccc12,92.3% (inactive)
7,CCCCCc1c(C)[nH]c(/C=C2\N=C(c3ccc[nH]3)C=C2Oc2ccc(OC)cc2)c1C,-15.7% [100 µM] (active)
8,ClCCn1cnc2c(SCc3ccccc3Cl)ncnc21,57% (inactive)
9,O=C(N/N=C/c1ccc([N+](=O)[O-])o1)c1ccc(O)cc1,89.7% (inactive)
10,CCS(=O)(=O)Nc1cccc(Nc2c3cccc(C)c3nc3c(C)cccc23)c1OC,-6.89% (active)
11,CCN(C(=O)CCl)C(C)(C)C(SSSC(c1ccc(Cl)cc1)C(C)(C)N(CC)C(=O)CCl)c1ccc(Cl)cc1 (stereo unspecified),104% (inactive)
12,CCOC(=O)C(CCCCC(NC(C)=O)(C(=O)OCC)C(=O)OCC)(NC(C)=O)C(=O)OCC,105% (inactive)
13,COc1ccc(-n2nc(C(=O)Nc3ccc(F)cc3)nc2-c2cc(OC)c(OC)c(OC)c2)cc1,79.3% (inactive)
14,ClC1=NC(Cl)C(Cl)=N/C1=N\c1ncn[nH]1 (stereo unspecified),106% (inactive)
15,COc1cc2c(cc1OC)-c1cc(OC)c(OC)cc1C(CN(C)C)C2 (stereo unspecified),18.4% [100 µM] (inactive)
16,Oc1ccc(-c2nnc3c4[nH]ccc4ncn23)cc1,100% (inactive)
17,COc1ccc(/C=N/NC(N)=S)c(OC)n1,85.7% (inactive)
18,CC(C)(C)c1cc(C[P+](c2ccccc2)(c2ccccc2)c2ccccc2)cc(C(C)(C)C)c1O,32.3% (inactive)
19,FC(F)(F)c1cc(-c2nnc3n2N=C(Cl)CS3)cc(C(F)(F)F)c1,99.8% (inactive)

# Source: PubChem BioAssay (NCI)
